“And” between values parts separate entries of the source, which are not always exact repeats. Equal values may be shown once. Among all 5,500 compounds or so, about 2,000 (36%) were called active. Another 18% or so got no clear call; they are omitted. No stated cut-off is given here; in the data, active means normalized growth mostly below about 0.91 (no sharp cut-off); inconclusive means no clear call, values can overlap the other calls; inactive means mostly above about 0.92. Some of the results follow.
Assay: chemical genetic growth profiling, strain panel (AID 1159580);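 further: tested at 20 µM; growth read once vehicle control cultures reached saturation at 30 °C; 1 = growth at the plate median or of vehicle wells; lower values mean less growth of the strain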
Details: growth OD

Measured: normalized growth

O=c1[nH]c2cc(Cl)c(Cl)cc2[nH]c1=O
inactive: S. cerevisiae deletion strains, locus YJR075W, strain HOC1, hits give low values 1 and 1.01 | S. cerevisiae deletion strains, locus YKL009W, strain mrt4, hits give low values 1.02 | S. cerevisiae deletion strains, locus YKL068W, hits give low values 1.02 | S. cerevisiae deletion strains, locus YKL085W, strain MDH1 (second series), hits give low values 1.01 | S. cerevisiae deletion strains, locus YKL085W, strain MDH1, hits give low values 1.01 | S. cerevisiae deletion strains, locus YKL160W, strain elf1, hits give low values 0.988 | S. cerevisiae deletion strains, locus YKL190W, strain CNB1, hits give low values 1.01 | S. cerevisiae deletion strains, locus YKR001C, strain vps1, hits give low values 1.05 | S. cerevisiae deletion strains, locus YKR026C, strain gcn3, hits give low values 0.989 | S. cerevisiae deletion strains, locus YKR091W, strain srl3, hits give low values 0.987 | S. cerevisiae deletion strains, locus YLL001W, strain dnm1, hits give low values 0.992 | S. cerevisiae deletion strains, locus YLL026W, hits give low values 0.988 | S. cerevisiae deletion strains, locus YLL041C, strain sdh2, hits give low values 0.995 | S. cerevisiae deletion strains, locus YLR027C, strain aat2, hits give low values 0.957 | S. cerevisiae deletion strains, locus YLR039C, strain RIC1, hits give low values 1.04 | S. cerevisiae deletion strains, locus YLR058C, strain SHM2, hits give low values 1.01 | S. cerevisiae deletion strains, locus YLR102C, strain apc9, hits give low values 1.02 | S. cerevisiae deletion strains, locus YLR221C, strain rsa3, hits give low values 0.955 | S. cerevisiae deletion strains, locus YLR258W, strain gsy2, hits give low values 0.99 | S. cerevisiae deletion strains, locus YLR262C, strain YPT6 (second series), hits give low values 0.989 | S. cerevisiae deletion strains, locus YLR262C, strain YPT6, hits give low values 1.04 | S. cerevisiae deletion strains, locus YLR268W, strain sec22, hits give low values 1.03 | S. cerevisiae deletion strains, locus YLR320W, strain mms22, hits give low values 0.963 | S. cerevisiae deletion strains, locus YLR342W, strain FKS1 (second series), hits give low values 0.99 | S. cerevisiae deletion strains, locus YLR342W, strain FKS1, hits give low values 0.988 | S. cerevisiae deletion strains, locus YLR357W, strain rsc2, hits give low values 0.984 | S. cerevisiae deletion strains, locus YLR370C, strain arc18, hits give low values 0.995 | S. cerevisiae deletion strains, locus YLR371W, strain rom2, hits give low values 1.03 | S. cerevisiae deletion strains, locus YLR384C, strain iki3, hits give low values 1.01 | S. cerevisiae deletion strains, locus YLR418C, strain cdc73, hits give low values 1.07 | S. cerevisiae deletion strains, locus YML016C, strain PPZ1, hits give low values 1.01 | S. cerevisiae deletion strains, locus YML032C, strain rad52, hits give low values 1.04 | S. cerevisiae deletion strains, locus YML120C, strain ndi1, hits give low values 1.02 | S. cerevisiae deletion strains, locus YML124C, strain tub3, hits give low values 1.02 | S. cerevisiae deletion strains, locus YMR058W, strain fet3, hits give low values 0.994 | S. cerevisiae deletion strains, locus YMR078C, strain ctf18, hits give low values 1.03 | S. cerevisiae deletion strains, locus YMR125W, strain sto1, hits give low values 0.994 | S. cerevisiae deletion strains, locus YMR129W, hits give low values 1.01 | S. cerevisiae deletion strains, locus YMR205C, strain PFK2, hits give low values 0.974 | S. cerevisiae deletion strains, locus YMR223W, strain ubp8, hits give low values 1.03 | S. cerevisiae deletion strains, locus YMR231W, strain pep5, hits give low values 0.996 | S. cerevisiae deletion strains, locus YMR263W, strain SAP30, hits give low values 1 | S. cerevisiae deletion strains, locus YMR307W, strain GAS1, hits give low values 1.03 and 1.01 | S. cerevisiae deletion strains, locus YNL067W, strain RPL9B, hits give low values 1.01 | S. cerevisiae deletion strains, locus YNL071W, strain lat1, hits give low values 0.999 | S. cerevisiae deletion strains, locus YNL128W, strain TEP1, hits give low values 1.02 | S. cerevisiae deletion strains, locus YNL153C, strain GIM3, hits give low values 1.01 | S. cerevisiae deletion strains, locus YNL175C, strain NOP13, hits give low values 0.996 | S. cerevisiae deletion strains, locus YNL197C, strain WHI3, hits give low values 0.975 | S. cerevisiae deletion strains, locus YNL209W, strain ssb2, hits give low values 1 | S. cerevisiae deletion strains, locus YNL224C, strain SQS1, hits give low values 1 | S. cerevisiae deletion strains, locus YNL233W, strain BNI4, hits give low values 1 | S. cerevisiae deletion strains, locus YNL248C, strain rpa49, hits give low values 1.01 | S. cerevisiae deletion strains, locus YNL250W, strain rad50, hits give low values 1.03 | S. cerevisiae deletion strains, locus YNL271C, strain bni1, hits give low values 1.04 | S. cerevisiae deletion strains, locus YNL298W, strain CLA4, hits give low values 1.03 | S. cerevisiae deletion strains, locus YNL307C, strain MCK1, hits give low values 1.04 | S. cerevisiae deletion strains, locus YNL322C, strain KRE1 (second series), hits give low values 0.985 | S. cerevisiae deletion strains, locus YNL322C, strain KRE1, hits give low values 1 | S. cerevisiae deletion strains, locus YNR049C, strain mso1, hits give low values 0.992 | S. cerevisiae deletion strains, locus YNR052C, strain pop2, hits give low values 1.03 | S. cerevisiae deletion strains, locus YOL006C, strain TOP1, hits give low values 1.05 | S. cerevisiae deletion strains, locus YOL012C, strain htz1 1.66 | S. cerevisiae deletion strains, locus YOL147C, strain pex11, hits give low values 1.03 | S. cerevisiae deletion strains, locus YOR001W, strain rrp6, hits give low values 0.959 | S. cerevisiae deletion strains, locus YOR061W, strain CKA2, hits give low values 1.02 | S. cerevisiae deletion strains, locus YOR069W, strain VPS5, hits give low values 1.01 | S. cerevisiae deletion strains, locus YOR070C, strain gyp1, hits give low values 0.97 | S. cerevisiae deletion strains, locus YOR080W, strain dia2, hits give low values 0.983 | S. cerevisiae deletion strains, locus YOR083W, strain WHI5 (second series), hits give low values 0.984 | S. cerevisiae deletion strains, locus YOR083W, strain WHI5, hits give low values 0.982 | S. cerevisiae deletion strains, locus YOR106W, strain vam3, hits give low values 1.01 | S. cerevisiae deletion strains, locus YOR136W, strain idh2, hits give low values 1.04 | S. cerevisiae deletion strains, locus YOR144C, strain elg1, hits give low values 1.02 | S. cerevisiae deletion strains, locus YOR184W, strain ser1, hits give low values 1.03 | S. cerevisiae deletion strains, locus YOR265W, strain rbl2, hits give low values 0.987 | S. cerevisiae deletion strains, locus YOR270C, strain vph1, hits give low values 0.96 | S. cerevisiae deletion strains, locus YOR290C, strain snf2, hits give low values 0.971 | S. cerevisiae deletion strains, locus YOR316C, strain cot1, hits give low values 1.02 | S. cerevisiae deletion strains, locus YPL051W, strain arl3, hits give low values 0.961 | S. cerevisiae deletion strains, locus YPL055C, strain LGE1, hits give low values 1.02 | S. cerevisiae deletion strains, locus YPL078C, strain atp4, hits give low values 0.997 | S. cerevisiae deletion strains, locus YPL106C, strain sse1, hits give low values 0.97 | S. cerevisiae deletion strains, locus YPL240C, strain hsp82, hits give low values 0.988 | S. cerevisiae deletion strains, locus YPL241C, strain CIN2, hits give low values 1.01 | S. cerevisiae deletion strains, locus YPR119W, strain clb2, hits give low values 1.03 | S. cerevisiae deletion strains, locus YPR141C, strain kar3, hits give low values 1.03 | S. cerevisiae deletion strains, locus YPR163C, strain tif3, hits give low values 1.04 | S. cerevisiae deletion strains, locus YPR167C, strain met16, hits give low values 1.02 | S. cerevisiae deletion strains, strain wtn01, hits give low values 1.02 | S. cerevisiae strains, strain wild type, hits give low values 1.01
active: S. cerevisiae deletion strains, locus YLR330W, strain CHS5, hits give low values 0.894

Reference: PubChem BioAssay AID1159580 (chemical genetic matrix, 2015)
